Shown are actives, neighbours in structure and some others; about 1.6% of the full set was active somewhere.
KCNQ2 block: KCNQ2 (rat) channel inhibition; O88943; CHO-K1 KCNQ2, FluxOR thallium flux, 20 min; hits give low values; B-score at 10 µM; 310,000 tested, 1.1% active; AID 2156;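 active means fluorescence ratio B-score at most minus 3 library SDs, with starting brightness B-score within 2 library SDs, cut at about -5.5 in these data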
KCNQ2 pot: potentiators of rat KCNQ2 potassium channel | B-score at 10 µM | CHO-K1 KCNQ2, FluxOR thallium flux fluorescence; hits give high values | O88943 | 310,000 tested, 0.54% active | AID 2239;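 active means fluorescence ratio B-score at least 3 SD of library B-scores, with initial fluorescence B-score within 3 of them, cut at about 5.3 in these data; same plate scores as AID 2156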;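 further: B-score of peak minus minimum over baseline fluorescence ratio after K+ and Tl+ stimulus; positive B-score means potentiation of KCNQ2 with more thallium influx and brighter signal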
Kir21 confirm: confirmation of mouse Kir2.1 potassium channel inhibitors; shares compounds with KCNQ2 pot; Kir2.1-expressing cells, FluxOR thallium flux fluorescence; hits give low values; Tl flux remaining, % of negative control (hits give low values), % at 10 µM; 2,300 tested, 41% active; AID 2032;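 active means Primary-screen hit whose thallium flux fell at least 3 control SD below untreated wells in both duplicates, with normal baseline fluorescence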;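 further: 0% = blank wells without stimulus and 100% = stimulated no-compound controls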
Target sequence (P35561 whole entry, looked up): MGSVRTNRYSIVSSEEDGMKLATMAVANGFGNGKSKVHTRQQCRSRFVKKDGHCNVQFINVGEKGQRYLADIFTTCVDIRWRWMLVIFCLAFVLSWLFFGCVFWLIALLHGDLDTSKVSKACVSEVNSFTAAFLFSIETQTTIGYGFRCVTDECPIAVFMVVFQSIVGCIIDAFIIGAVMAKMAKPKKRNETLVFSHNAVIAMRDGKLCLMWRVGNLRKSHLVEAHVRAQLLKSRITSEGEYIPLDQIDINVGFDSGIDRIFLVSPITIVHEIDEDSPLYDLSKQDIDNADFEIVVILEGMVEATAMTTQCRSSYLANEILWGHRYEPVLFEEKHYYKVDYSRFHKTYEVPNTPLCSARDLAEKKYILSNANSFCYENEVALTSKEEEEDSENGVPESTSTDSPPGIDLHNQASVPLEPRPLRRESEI
HEK293 ctr: parental HEK293 activity in Kir2.1 inhibitor counter-screen | 2,300 tested, 19% active | parental HEK293 cells, FluxOR thallium flux fluorescence; 0% = unstimulated blank wells | FluxOR signal as % of negative control (100 = no effect), % at 10 µM | shares compounds with KCNQ2 pot | AID 2105;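 active means dye signal at least 3 control SD above or below untreated wells in both duplicates, raw fluorescence within 3, either direction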;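 further: percent is based on the flux ratio of peak minus minimum fluorescence over baseline F0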
CHO-K1 Tl ctr: counter-screen for KCNQ2 potentiators: effect in parental CHO-K1 cells; activity increase over 3SD of controls, % at 10 µM; FluxOR thallium flux fluorescence; zero = vehicle mean+3SD, 100% = vehicle-minus-blank window; 1,200 tested, 43% active; shares compounds with KCNQ2 pot;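 active means signal rise of at least 3 SD above the untreated control mean, in both duplicate wells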;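 further: counter screen of KCNQ2 potentiator hits so any rise reflects channel-independent effects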
KCNQ1 sel pot: selectivity of KCNQ2 potentiators: effect on human KCNQ1 | shares compounds with KCNQ2 pot | CHO KCNQ1 stable, FluxOR thallium flux fluorescence; beyond 3SD, as % of vehicle-control signal | activation over 3SD threshold, % at 10 µM | 1,200 tested, 28% active | AID 2283;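 active means fluorescence ratio rise of at least 3 SD of vehicle wells above their mean, in both replicate wells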;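 further: 0% = vehicle mean plus 3 SD and 100% = vehicle minus unstimulated blank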
KCNQ2 pot conf: confirmation of rat KCNQ2 potassium channel potentiators | CHO-KCNQ2 cells, FluxOR thallium flux fluorescence | AID 2287 | potentiation, less the hit threshold, % at 10 µM | 1,200 tested, 68% active | shares compounds with KCNQ2 pot;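 active means fluorescence ratio rising 3 SD or more over the vehicle control mean in both replicates, plus primary screen hit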;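 further: peak minus minimum thallium fluorescence divided by baseline after K/Tl stimulus; 0% = vehicle mean plus 3 SD and 100% = vehicle minus unstimulated blank difference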
Kir2-1 sel: mouse Kir2.1 off-target activity of KCNQ2 potentiators; AID 2345; 1,200 tested, 2% active; activity over 3SD threshold, % at 10 µM; HEK293 Kir2.1, FluxOR thallium flux fluorescence; shares compounds with KCNQ2 pot;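 active means fluorescence ratio rise of at least 3 SD above the vehicle-control mean, seen in both replicates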;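 further: 0% = vehicle mean plus 3 SD and 100% = vehicle minus no-stimulus blank window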
KCNQ2 W236L pot: rat KCNQ2 W236L mutant potentiation by KCNQ2 potentiators; CHO KCNQ2-W236L, automated patch clamp current; shares compounds with KCNQ2 pot; 940 tested, 10% active; current increase over 3SD of negative controls (%), hits give high values, % at 25 µM;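 active means current increase at least 3 SD of the untreated controls above them in both duplicate recordings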
Numbers without * were called inactive; i = inactive; . = not tested or not shown.

SMILES | KCNQ2 block | KCNQ2 pot | Kir21 confirm | HEK293 ctr | others
COc1ccccc1C1CC(c2ccco2)=NN1c1ccccc1 (configuration not stated) | i | . | . | .
CN(c1ccc(OCC(=O)Nc2nc3ccccc3s2)cc1)S(=O)(=O)c1ccccc1 | i | . | . | .
COc1ccc(N=C(C)C2=C(O)CSC2=O)cc1 | i | 1.5 | . | .
Cc1ccc(OCc2nnc(SCC(=O)N3CCc4ccccc43)n2C)cc1 | i | . | . | .
O=C(NNC1=C(C(=O)C(F)(F)F)CCC1)c1ccc(Br)cc1 | i | 4.8 | . | .
Cc1c(NC(=O)c2cnn3c2NC(c2ccccc2)CC3C(F)(F)F)c(=O)n(-c2ccccc2)n1C (configuration not stated) | i | 1.9 | . | .
CC1(C)Cc2c(sc(NC(=O)c3ccc(C(=O)c4ccccc4)cc3)c2C#N)C(C)(C)N1 | i | 0.68 | . | .
CCn1cc(CCC(=O)NCc2ccccc2OC)c2ccccc21 | i | 0.26 | 50%* | i
CC(C)CC(NC(=O)C1CCCCC1)C(=O)NC(C)c1ccccc1 (configuration not stated) | i | 18* | i | i | CHO-K1 Tl ctr=3.7*;KCNQ1 sel pot=-25;KCNQ2 pot conf=29*;Kir2-1 sel=-39;KCNQ2 W236L pot=i
Cc1ccc(N/C=C/C(=O)c2cccs2)cc1C | i | . | . | .
CCn1cc(/C=N/NC(=O)c2ccc3c(c2)OCO3)c(C)n1 | i | 6.3* | i | i | CHO-K1 Tl ctr=-12;KCNQ1 sel pot=-25;KCNQ2 pot conf=-20;Kir2-1 sel=-39
Oc1c(Cl)cc(Cl)cc1C=Nc1ccc2c(c1)OCCO2 | i | 8.5* | i | i | CHO-K1 Tl ctr=92*;KCNQ1 sel pot=-1;KCNQ2 pot conf=-1;Kir2-1 sel=-22;KCNQ2 W236L pot=i
Cc1ccc(C)c(OCC(=O)N2CCc3ccccc3C2)c1 | i | . | . | .
C/C(=N/Nc1ccccc1[N+](=O)[O-])c1ccc(C)c([N+](=O)[O-])c1 | i | 0.55 | . | .
CN(C)/C=C/C(=O)c1ccc(Cl)s1 | i | 0.04 | . | .
COc1ccc(S(=O)(=O)Nc2ccc(N3CCOCC3)cc2)cc1 | i | 0.52 | . | .
Cn1c(CN2CCCCC2)nc2cc(NC(=O)c3ccccc3Cl)ccc21 | i | . | . | .
Cc1ccc(CNCCC2=CCCCC2)cc1 | i | 0.75 | 38%* | 68%*
Cc1[nH]c(C)c(S(=O)(=O)N2CCN(c3cccc(Cl)c3)CC2)c1C(=O)N1CCCCC1 | i | . | . | .
COc1ccc(C2C(C(=O)/C=C/c3ccco3)=C(O)C(=O)N2CCN2CCOCC2)cc1OC (configuration not stated) | i | . | . | .
FC(F)(F)c1nnc(Nc2ccc(Cl)cc2)s1 | i | 3.1 | . | .
CCOc1c(Cl)cc(C(=O)Nc2ccccc2-c2ccccc2)cc1Cl | i | . | . | .
Cc1cccc(NC(=O)Nc2ccc(F)cc2)n1 | i | 1.1 | . | .
COc1ccc(C2=NOC(C(=O)NC(C)(C)C)C2)cc1 (configuration not stated) | i | . | . | .
CCOC(=O)c1c(NC(=O)CNC2CCCCC2)sc(C)c1C | i | . | . | .
SMILES | KCNQ2 block | KCNQ2 pot | Kir21 confirm | HEK293 ctr | others
CCOC(=O)C(NC(=O)c1ccccc1)=C1C=C(C)OC(C)=C1 | i | 6.8* | i | i | CHO-K1 Tl ctr=1.7*;KCNQ1 sel pot=-7;KCNQ2 pot conf=8.7*;Kir2-1 sel=-32;KCNQ2 W236L pot=i
COc1ccc(OC)c(-c2nc(C(=O)NCC3CCCO3)cc3c2[nH]c2ccccc23)c1 (configuration not stated) | i | . | . | .
CC1=CC(C)(C)N(C(=O)c2ccccc2)c2ccc(C)cc21 | i | . | . | .
CCc1ccc(OCCCCN(C)Cc2ccccc2)cc1 | i | . | 26%* | i
O=[N+]([O-])c1cc(Cl)c(O)c2ncccc12 | i | 5.7* | i | i | CHO-K1 Tl ctr=-18;KCNQ1 sel pot=66*;KCNQ2 pot conf=-12;Kir2-1 sel=-21;KCNQ2 W236L pot=i
CC(=O)Nc1ccc(S(=O)(=O)Nc2ccccc2N2CCOCC2)cc1Cl | i | . | . | .
COc1cccc(NC(=O)c2ccc3c(c2)CCN3S(C)(=O)=O)c1 | i | 17* | i | i | CHO-K1 Tl ctr=2.5*;KCNQ1 sel pot=-14;KCNQ2 pot conf=-32;Kir2-1 sel=-40

Screens from PubChem.
